Laboratory results reported in article PMC7862700, “An all-to-all approach to the identification of sequence-specific readers for epigenetic DNA modifications on cytosine”.

Assays:
Test in all cases: DAPPL (digital affinity profiling via proximity ligation, sequencing); 10 mM Tris-HCl pH 7.5, 50 mM NaCl, 1 mM DTT, 4% glycerol, room temperature, 30 min; GST-TFs on glutathione beads, 16-mer random dsDNA library, 0.1% formaldehyde crosslink after washing; high values mean tight binding
[1] = biological target: T1, FLI1 (Homo sapiens, UniProt Q01543 1-452); details: protein: recombinant; tags: N-terminal GST; dsDNA, one strand shown
T1 sequence: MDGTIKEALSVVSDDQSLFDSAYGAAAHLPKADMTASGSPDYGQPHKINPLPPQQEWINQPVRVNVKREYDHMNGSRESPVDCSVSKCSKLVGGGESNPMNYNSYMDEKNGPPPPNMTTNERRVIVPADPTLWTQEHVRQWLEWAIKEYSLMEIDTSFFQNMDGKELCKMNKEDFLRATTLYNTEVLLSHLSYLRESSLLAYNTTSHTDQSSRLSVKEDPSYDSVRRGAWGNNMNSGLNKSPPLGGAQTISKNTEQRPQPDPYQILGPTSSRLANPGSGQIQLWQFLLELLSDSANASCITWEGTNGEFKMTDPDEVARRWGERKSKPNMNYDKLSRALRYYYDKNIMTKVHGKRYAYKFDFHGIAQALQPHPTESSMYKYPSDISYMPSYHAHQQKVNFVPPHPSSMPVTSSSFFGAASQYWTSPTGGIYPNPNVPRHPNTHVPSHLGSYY
In short: (§1)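 Human transcription factors fused to GST were expressed in yeast, captured on glutathione beads, given DNA barcodes and pooled with a GST-only negative control. Pools were incubated with 200 nmole of a 16-mer random double-stranded DNA library in Tris/NaCl/DTT/glycerol buffer at room temperature for 30 min. They were then washed, crosslinked with 0.1% formaldehyde, proximity-ligated (BsaI/T4 ligase, 1 h, 37 °C), PCR-amplified and sequenced on an Illumina NextSeq500. Binding signal is each 6-mer's read frequency for a factor divided by its frequency for the GST control.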

[2] = biological target: T2, ELK1 (Homo sapiens, UniProt P19419 1-428); details: protein: recombinant; tags: N-terminal GST; dsDNA, one strand shown
T2 sequence: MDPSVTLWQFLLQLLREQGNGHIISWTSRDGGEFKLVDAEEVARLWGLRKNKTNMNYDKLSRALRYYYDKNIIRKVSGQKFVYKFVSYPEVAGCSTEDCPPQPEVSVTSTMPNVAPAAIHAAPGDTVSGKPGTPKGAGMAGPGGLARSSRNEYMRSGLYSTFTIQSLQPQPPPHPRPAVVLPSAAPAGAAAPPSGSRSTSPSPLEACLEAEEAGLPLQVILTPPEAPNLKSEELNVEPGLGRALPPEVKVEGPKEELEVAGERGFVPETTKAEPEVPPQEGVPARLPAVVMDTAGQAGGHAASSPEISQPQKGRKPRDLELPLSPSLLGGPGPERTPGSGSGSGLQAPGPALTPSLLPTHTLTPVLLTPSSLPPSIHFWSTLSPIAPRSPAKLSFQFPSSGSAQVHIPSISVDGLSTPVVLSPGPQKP
In short: as §1

[3] = biological target: T3, GABPA (Homo sapiens, UniProt Q06546 1-454); details: protein: recombinant; tags: N-terminal GST; dsDNA, one strand shown
T3 sequence: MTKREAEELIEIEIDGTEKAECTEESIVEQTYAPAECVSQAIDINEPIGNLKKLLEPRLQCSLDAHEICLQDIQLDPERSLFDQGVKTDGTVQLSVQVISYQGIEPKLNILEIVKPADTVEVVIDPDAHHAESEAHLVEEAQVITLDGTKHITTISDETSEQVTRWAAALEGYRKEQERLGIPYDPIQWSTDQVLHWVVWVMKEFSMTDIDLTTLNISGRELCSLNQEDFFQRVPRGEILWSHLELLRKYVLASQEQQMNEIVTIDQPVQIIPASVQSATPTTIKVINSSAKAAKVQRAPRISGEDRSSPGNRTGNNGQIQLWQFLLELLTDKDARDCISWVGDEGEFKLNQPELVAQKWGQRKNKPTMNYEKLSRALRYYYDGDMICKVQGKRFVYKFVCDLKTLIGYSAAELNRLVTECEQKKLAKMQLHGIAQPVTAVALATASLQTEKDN
In short: as §1

[4] = biological target: T4, ERG (Homo sapiens, UniProt P11308 1-479); details: protein: recombinant; tags: N-terminal GST; dsDNA, one strand shown
T4 sequence: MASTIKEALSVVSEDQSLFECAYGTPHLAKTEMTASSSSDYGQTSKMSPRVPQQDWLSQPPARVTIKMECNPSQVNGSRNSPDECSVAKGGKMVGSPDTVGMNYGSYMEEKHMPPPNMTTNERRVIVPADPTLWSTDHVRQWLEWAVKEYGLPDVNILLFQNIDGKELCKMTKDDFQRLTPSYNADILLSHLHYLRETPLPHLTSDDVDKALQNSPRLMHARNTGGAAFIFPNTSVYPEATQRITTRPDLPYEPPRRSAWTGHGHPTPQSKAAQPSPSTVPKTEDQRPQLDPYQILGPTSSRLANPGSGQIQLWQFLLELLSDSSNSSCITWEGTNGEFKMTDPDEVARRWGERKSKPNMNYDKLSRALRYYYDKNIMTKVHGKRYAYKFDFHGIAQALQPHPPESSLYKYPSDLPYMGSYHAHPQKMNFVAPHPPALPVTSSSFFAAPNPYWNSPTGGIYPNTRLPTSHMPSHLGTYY
In short: as §1

[5] = biological target: ELF1 (Homo sapiens, UniProt P32519 1-619); details: protein: recombinant; tags: N-terminal GST; dsDNA, one strand shown
In short: as §1

[6] = biological target: T5, EHF (Homo sapiens, UniProt Q9NZC4 1-300); details: protein: recombinant; tags: N-terminal GST; dsDNA, one strand shown
T5 sequence: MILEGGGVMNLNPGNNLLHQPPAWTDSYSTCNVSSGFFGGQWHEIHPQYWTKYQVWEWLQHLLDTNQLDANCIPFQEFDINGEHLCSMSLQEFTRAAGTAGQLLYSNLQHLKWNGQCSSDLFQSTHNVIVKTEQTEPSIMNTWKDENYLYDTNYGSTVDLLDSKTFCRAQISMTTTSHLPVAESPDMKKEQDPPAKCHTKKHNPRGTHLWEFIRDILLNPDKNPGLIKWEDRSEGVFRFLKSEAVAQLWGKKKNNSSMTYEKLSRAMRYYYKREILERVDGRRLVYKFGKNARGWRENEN
In short: as §1

[7] = biological target: SPI1 (Homo sapiens, UniProt P17947 1-270); details: protein: recombinant; tags: N-terminal GST; dsDNA, one strand shown
In short: as §1

[8] = biological target: SPIB (Homo sapiens, UniProt Q01892 1-262); details: protein: recombinant; tags: N-terminal GST; dsDNA, one strand shown
In short: as §1

[9] = biological target: T6, ELK3 (Homo sapiens, UniProt P41970 1-407); details: protein: recombinant; tags: N-terminal GST; dsDNA, one strand shown
T6 sequence: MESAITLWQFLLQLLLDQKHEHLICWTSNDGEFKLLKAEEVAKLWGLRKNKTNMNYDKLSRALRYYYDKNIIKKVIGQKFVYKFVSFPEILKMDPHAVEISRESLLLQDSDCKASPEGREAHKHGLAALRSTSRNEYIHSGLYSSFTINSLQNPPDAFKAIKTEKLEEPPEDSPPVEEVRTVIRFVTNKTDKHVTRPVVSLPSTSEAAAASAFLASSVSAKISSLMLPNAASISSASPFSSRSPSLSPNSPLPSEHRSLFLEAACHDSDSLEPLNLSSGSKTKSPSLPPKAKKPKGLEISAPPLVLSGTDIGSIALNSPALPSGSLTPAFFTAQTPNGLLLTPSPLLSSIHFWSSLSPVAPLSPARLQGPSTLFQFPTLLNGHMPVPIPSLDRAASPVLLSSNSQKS
In short: as §1

[10] = biological target: T7, FEV (Homo sapiens, UniProt Q99581 1-238); details: protein: recombinant; tags: N-terminal GST; dsDNA, one strand shown
T7 sequence: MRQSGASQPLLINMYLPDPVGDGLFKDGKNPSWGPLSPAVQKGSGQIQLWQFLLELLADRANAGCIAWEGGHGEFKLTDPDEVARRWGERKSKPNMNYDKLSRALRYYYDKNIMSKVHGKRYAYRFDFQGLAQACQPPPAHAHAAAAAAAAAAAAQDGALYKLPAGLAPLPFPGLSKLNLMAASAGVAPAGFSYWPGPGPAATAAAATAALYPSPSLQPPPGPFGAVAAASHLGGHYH
In short: as §1

[11] = biological target: ETV5 (Homo sapiens, UniProt P41161 1-510); details: protein: recombinant; tags: N-terminal GST; dsDNA, one strand shown
In short: as §1

[12] = biological target: HSF1 (Homo sapiens, UniProt Q00613 1-529); details: protein: recombinant; tags: N-terminal GST; chain copies: 3; dsDNA, one strand shown
In short: as §1

[13] = biological target: T8, SPIC (Homo sapiens, UniProt Q8N5J4 1-248); details: protein: recombinant; tags: N-terminal GST; dsDNA, one strand shown
T8 sequence: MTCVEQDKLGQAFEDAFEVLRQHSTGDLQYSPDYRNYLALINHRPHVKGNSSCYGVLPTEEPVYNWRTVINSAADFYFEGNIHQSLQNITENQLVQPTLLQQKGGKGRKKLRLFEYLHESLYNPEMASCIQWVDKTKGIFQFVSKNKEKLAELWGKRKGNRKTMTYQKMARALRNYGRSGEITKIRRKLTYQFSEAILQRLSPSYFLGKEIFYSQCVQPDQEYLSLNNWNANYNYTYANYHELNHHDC
In short: as §1

[14] = biological target: ELF4 (Homo sapiens, UniProt Q99607 1-663); details: protein: recombinant; tags: N-terminal GST; dsDNA, one strand shown
In short: as §1

[15] = biological target: T9, ELK4 (Homo sapiens, UniProt P28324-2 1-405); details: protein: recombinant; tags: N-terminal GST; dsDNA, one strand shown
T9 sequence: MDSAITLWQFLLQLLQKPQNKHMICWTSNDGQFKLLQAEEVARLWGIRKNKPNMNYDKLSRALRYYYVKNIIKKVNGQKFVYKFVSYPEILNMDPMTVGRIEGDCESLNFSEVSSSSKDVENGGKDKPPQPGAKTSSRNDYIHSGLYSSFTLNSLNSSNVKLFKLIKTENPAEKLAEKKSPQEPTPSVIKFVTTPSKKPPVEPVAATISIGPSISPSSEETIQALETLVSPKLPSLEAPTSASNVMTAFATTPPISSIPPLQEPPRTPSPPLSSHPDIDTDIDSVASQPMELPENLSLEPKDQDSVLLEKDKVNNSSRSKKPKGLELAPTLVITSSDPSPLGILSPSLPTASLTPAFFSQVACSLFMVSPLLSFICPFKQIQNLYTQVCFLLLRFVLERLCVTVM
In short: as §1

[16] = biological target: T10, ETV2 (Homo sapiens, UniProt O00321 1-342); details: protein: recombinant; tags: N-terminal GST; dsDNA, one strand shown
T10 sequence: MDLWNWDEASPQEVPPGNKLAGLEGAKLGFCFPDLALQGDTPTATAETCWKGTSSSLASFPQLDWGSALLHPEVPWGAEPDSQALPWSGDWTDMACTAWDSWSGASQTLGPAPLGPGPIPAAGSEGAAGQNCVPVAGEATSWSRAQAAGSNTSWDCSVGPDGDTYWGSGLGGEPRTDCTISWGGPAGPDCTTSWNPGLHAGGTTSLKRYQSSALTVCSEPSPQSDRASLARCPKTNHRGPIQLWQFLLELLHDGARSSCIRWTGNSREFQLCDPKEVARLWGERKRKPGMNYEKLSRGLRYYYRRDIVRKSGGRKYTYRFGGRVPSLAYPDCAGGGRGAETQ
In short: as §1

[17] = biological target: T11, ELF3 (Homo sapiens, UniProt P78545 1-371); details: protein: recombinant; tags: N-terminal GST; dsDNA, one strand shown
T11 sequence: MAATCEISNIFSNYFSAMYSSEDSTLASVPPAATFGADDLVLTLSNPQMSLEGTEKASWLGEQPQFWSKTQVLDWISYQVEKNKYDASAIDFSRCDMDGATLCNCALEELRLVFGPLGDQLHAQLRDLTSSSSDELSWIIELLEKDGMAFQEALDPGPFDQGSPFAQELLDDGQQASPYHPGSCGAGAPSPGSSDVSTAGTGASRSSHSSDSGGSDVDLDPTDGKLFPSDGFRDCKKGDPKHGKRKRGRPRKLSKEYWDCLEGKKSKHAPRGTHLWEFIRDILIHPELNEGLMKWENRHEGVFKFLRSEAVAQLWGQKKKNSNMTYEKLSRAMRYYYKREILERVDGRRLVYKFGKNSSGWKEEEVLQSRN
In short: as §1

[18] = biological target: CRX (Homo sapiens, UniProt O43186 1-299); details: protein: recombinant; tags: N-terminal GST; dsDNA, one strand shown
In short: as §1

[19] = biological target: ETV1 (Homo sapiens, UniProt P50549 1-477); details: protein: recombinant; tags: N-terminal GST; dsDNA, one strand shown
In short: as §1

Chain of SPIB (Q01892 whole entry): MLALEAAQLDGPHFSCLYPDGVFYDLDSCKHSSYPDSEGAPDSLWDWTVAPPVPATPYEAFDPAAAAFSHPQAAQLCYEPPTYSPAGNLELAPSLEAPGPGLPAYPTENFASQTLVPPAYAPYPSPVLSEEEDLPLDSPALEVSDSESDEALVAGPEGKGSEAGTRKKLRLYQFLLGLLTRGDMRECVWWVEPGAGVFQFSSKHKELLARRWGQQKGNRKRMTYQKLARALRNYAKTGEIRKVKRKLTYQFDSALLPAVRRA
Chain of ELF1 (P32519 whole entry): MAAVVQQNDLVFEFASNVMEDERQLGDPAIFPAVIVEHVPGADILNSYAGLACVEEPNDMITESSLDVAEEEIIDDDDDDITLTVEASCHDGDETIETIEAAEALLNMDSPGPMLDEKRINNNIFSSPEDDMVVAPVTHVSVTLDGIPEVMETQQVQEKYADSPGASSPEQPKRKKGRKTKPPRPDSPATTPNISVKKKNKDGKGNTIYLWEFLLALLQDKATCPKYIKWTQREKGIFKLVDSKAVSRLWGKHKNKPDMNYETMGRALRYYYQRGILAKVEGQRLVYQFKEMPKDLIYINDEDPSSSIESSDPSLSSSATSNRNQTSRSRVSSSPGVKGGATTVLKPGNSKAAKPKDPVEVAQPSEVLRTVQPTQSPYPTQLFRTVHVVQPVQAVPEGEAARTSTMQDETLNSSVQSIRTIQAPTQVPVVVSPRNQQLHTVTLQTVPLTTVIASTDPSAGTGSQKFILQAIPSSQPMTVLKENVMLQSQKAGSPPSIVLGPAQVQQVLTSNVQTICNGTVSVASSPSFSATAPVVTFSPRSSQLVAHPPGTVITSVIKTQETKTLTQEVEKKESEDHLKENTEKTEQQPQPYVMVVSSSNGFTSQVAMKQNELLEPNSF
Chain of HSF1 (Q00613 whole entry): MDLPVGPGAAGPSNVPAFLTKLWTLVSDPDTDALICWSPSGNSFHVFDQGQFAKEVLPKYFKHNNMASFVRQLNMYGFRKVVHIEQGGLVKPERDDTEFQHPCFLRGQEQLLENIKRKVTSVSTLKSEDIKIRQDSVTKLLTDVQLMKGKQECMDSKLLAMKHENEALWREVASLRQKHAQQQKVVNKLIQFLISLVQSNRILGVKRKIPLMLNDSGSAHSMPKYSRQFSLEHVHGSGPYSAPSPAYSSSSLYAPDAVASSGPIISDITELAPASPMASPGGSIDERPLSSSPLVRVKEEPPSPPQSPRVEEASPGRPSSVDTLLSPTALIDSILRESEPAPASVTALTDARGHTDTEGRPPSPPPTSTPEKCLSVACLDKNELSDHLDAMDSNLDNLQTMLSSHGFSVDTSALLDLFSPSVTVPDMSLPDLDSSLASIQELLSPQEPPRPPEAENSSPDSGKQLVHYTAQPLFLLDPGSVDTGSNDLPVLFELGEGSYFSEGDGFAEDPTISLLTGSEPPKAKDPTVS
Chain of ETV1 (P50549 whole entry): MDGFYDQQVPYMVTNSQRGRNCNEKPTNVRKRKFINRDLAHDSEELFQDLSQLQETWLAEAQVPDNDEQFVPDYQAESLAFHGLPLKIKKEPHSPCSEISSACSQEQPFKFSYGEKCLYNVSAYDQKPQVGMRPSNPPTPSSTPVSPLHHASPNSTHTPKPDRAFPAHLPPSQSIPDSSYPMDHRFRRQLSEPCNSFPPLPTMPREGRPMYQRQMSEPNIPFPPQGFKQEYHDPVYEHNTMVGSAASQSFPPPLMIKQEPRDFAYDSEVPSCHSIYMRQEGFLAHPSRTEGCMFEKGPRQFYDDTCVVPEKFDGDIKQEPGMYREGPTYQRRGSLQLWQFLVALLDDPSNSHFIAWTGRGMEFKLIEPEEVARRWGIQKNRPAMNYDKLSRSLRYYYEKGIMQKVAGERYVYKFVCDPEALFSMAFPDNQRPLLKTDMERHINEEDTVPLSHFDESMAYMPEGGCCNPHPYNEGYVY
Chain of ETV5 (P41161 whole entry): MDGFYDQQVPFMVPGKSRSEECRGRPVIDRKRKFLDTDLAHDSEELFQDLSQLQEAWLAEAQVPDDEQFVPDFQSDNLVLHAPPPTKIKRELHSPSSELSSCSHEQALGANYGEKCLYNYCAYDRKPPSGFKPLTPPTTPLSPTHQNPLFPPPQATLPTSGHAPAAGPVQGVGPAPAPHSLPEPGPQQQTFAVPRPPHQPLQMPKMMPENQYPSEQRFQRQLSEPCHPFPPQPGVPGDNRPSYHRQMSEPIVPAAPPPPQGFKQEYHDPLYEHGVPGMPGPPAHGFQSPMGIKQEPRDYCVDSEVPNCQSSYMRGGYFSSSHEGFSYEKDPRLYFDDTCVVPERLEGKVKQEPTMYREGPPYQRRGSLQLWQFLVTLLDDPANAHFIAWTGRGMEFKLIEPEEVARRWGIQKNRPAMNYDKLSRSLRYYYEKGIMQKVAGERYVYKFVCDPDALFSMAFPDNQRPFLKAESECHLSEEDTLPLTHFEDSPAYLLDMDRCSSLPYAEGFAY
Chain of CRX (O43186 whole entry): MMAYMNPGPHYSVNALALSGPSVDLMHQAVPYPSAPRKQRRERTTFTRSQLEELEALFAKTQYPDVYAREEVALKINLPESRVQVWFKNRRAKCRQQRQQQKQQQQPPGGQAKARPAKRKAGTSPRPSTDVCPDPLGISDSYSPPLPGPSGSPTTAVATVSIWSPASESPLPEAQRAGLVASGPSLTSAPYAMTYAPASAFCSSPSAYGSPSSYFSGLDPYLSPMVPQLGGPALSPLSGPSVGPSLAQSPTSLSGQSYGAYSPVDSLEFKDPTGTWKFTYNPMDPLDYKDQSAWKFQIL
Chain of ELF4 (Q99607 whole entry): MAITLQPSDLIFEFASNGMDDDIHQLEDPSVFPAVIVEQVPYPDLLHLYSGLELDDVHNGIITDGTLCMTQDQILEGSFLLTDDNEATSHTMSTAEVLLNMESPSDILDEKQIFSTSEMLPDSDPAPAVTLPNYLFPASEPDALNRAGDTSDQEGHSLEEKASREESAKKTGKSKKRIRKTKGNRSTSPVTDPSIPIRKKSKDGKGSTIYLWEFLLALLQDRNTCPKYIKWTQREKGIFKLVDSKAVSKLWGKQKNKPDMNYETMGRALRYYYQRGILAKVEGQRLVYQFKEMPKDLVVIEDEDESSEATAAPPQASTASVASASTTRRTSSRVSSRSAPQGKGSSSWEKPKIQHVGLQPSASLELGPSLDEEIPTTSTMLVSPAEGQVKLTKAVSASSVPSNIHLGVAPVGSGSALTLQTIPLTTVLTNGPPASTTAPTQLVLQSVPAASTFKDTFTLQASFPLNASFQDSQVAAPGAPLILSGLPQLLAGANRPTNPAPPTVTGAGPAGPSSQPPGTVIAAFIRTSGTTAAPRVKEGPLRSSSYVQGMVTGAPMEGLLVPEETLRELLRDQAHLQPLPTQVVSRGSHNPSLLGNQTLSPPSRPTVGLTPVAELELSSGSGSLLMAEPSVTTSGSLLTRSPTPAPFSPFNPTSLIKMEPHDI

AATAGC
binding signal [1]: 1.17 fold enrichment (6-mer frequency, TF over GST control)
binding signal [2]: 1.14 fold enrichment (6-mer frequency, TF over GST control)
binding signal [3]: 1.17 fold enrichment (6-mer frequency, TF over GST control)
binding signal [4]: 1.12 fold enrichment (6-mer frequency, TF over GST control)
binding signal [5]: 1.09 fold enrichment (6-mer frequency, TF over GST control)
binding signal [6]: 1.23 fold enrichment (6-mer frequency, TF over GST control)
binding signal [7]: 1.15 fold enrichment (6-mer frequency, TF over GST control)
binding signal [8]: 1.16 fold enrichment (6-mer frequency, TF over GST control)
binding signal [9]: 1.1 fold enrichment (6-mer frequency, TF over GST control)
binding signal [10]: 1.18 fold enrichment (6-mer frequency, TF over GST control)
binding signal [11]: 1.19 fold enrichment (6-mer frequency, TF over GST control)
binding signal [12]: 1.07 fold enrichment (6-mer frequency, TF over GST control)
binding signal [13]: 1.01 fold enrichment (6-mer frequency, TF over GST control)
binding signal [14]: 1.15 fold enrichment (6-mer frequency, TF over GST control)
binding signal [15]: 1.19 fold enrichment (6-mer frequency, TF over GST control)
binding signal [16]: 1.17 fold enrichment (6-mer frequency, TF over GST control)
binding signal [17]: 1.23 fold enrichment (6-mer frequency, TF over GST control)
binding signal [18]: 1.15 fold enrichment (6-mer frequency, TF over GST control)
binding signal [19]: 1.13 fold enrichment (6-mer frequency, TF over GST control)
